In the library only some 21% were active in any assay of this set; here they are far more common.
CYP2C19 inh: blocks human cytochrome P450 2C19. P33261. CYP2C19 Supersomes, luciferin-H EGE luminescence, 30 min. inhibition, % at 5 µM. actives 21% (n = 96,000);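 active means CYP2C19 inhibition above a set limit at 5 µM in the primary screen, cut at about 50% in these data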
CYP2C9 inh: inhibitors of human CYP2C9. inhibition, % at 5 µM. P11712. AID 777. CYP2C9 Supersomes, luciferin-H conversion, luminescence. actives 20% (n = 96,000);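 active means blocking of liver enzyme CYP2C9 beyond about 50% at 5 µM, limit read from the data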
Target sequence (P11712 whole entry, looked up): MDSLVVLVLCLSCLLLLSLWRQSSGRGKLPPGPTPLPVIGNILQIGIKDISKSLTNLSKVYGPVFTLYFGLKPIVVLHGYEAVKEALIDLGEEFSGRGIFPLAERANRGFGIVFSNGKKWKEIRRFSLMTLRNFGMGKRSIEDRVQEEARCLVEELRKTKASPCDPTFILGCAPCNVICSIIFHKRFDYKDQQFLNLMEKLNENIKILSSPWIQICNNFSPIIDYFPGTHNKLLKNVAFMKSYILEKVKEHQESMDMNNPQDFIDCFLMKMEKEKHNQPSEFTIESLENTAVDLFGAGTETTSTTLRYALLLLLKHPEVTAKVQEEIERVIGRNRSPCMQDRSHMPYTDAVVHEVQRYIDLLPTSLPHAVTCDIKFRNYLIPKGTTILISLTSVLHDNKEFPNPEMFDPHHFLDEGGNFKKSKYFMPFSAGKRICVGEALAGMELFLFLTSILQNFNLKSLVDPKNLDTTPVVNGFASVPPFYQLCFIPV
MRP-1 activ: activates MRP-1. H69AR cells + doxorubicin, viability rescue, CellTiter-Glo. viability increase, % at 10 µM. actives 0.61% (n = 140,000);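 active means viability gain under doxorubicin at or above a set limit, the compound median plus 3 SD, cut at about 4.7% in these data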;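 further: MRP-1 overexpressing cells given doxorubicin 25 µM after compound pretreatment; 18-22 h compound pretreatment then 72 h with doxorubicin before readout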
MRP reversal: compounds reversing MRP-mediated drug resistance; H69AR cells + 2 uM doxorubicin, CellTiter-Glo, 72 h; differential viability (reversal), % at 10 µM; actives 0.04% (n = 85,000);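 active means viability drop by adding the cancer drug above about 55%, with treated viability meeting a 40% cutoff, limit read from the data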;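 further: larger differential means the compound sensitizes cells more to doxorubicin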
CYP2C19 activ: cytochrome P450 2C19 (human) activation. AID 1025. P33261. activation factor at 5 µM. 96,000 tested, under 10 active. recombinant CYP2C19, luciferin-H EGE luminescence; active compounds read high; 0 = fully inhibited enzyme, 1 = untreated enzyme;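 active means activation factor of at least 2 at 5 µM in the primary screen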
CYP2C9 act: CYP2C9 (human) activation. P11712. recombinant CYP2C9, luciferin-H conversion, luminescence; active compounds read high; factor 1 = untreated enzyme, 0 = blocked. activation factor at 5 µM. actives 1.4% (n = 96,000);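 active means activation factor of 2 or more for CYP2C9 at a 5 µM dose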
Large screens that a line does not name were inactive.

Cc1ccc(S(=O)(=O)N(C)C)cc1NC(=O)c1cncc(Br)c1	none (no result: CYP2C19 inh, CYP2C9 inh, MRP reversal, CYP2C19 activ, CYP2C9 act)
O=C(COc1cc(Cl)c(Cl)cc1Cl)NCCN1CCOCC1	CYP2C19 inh 65
CCCCOc1ccccc1NC(=O)CC1Nc2ccccc2NC1=O (stereo not given)	CYP2C9 inh 64 (no result: MRP-1 activ)
C/C(=N/Oc1nc(C)cc(C)n1)c1ccc(Cl)cc1Cl	none
COc1ccc(CC(=O)OCc2cc3cccc(C)c3[nH]c2=O)cc1	none
Cc1ccc(S(=O)(=O)c2c(N)n(CC3CCOC3)c3nc4ccccc4nc23)cc1 (stereo not given)	CYP2C19 inh 86, CYP2C9 inh 82
O=C(N/N=C(\c1ccccc1)c1cccnc1)C(O)(c1ccccc1)c1ccccc1	CYP2C9 inh 67 (no result: MRP reversal)
Cc1cc(N2C3CCC2CC(O)(c2ccc(F)cc2)C3)nc(-c2ccccc2)n1 (stereo not given)	CYP2C19 inh 93.7, CYP2C9 inh 100.0
O=C(c1ccc([N+](=O)[O-])cc1)N(Cc1ccc(Cl)cc1Cl)N1C(=O)CCCC1=O	CYP2C19 inh 64
Cc1ccc(S(=O)(=O)Nc2cc(C(F)(F)F)ccc2N2CCOCC2)c(C)c1	none (no result: CYP2C19 inh, CYP2C9 inh, MRP reversal, CYP2C19 activ, CYP2C9 act)
COc1ccc(Cl)cc1C(=O)NNC1CC(=O)N(Cc2ccc(Cl)cc2)C1=O (stereo not given)	none (no result: CYP2C19 inh, CYP2C9 inh, MRP reversal, CYP2C19 activ, CYP2C9 act)
COc1ccc(CCn2nnnc2C(C(C)C)N2CCN(c3ncccn3)CC2)cc1OC (stereo not given)	CYP2C9 inh 71.7
O=C(NNC(=O)c1ccc(SCC2CCCO2)c([N+](=O)[O-])c1)c1ccc(Cl)c([N+](=O)[O-])c1 (stereo not given)	CYP2C9 inh 74
O=C(Nc1ccc(Oc2cccc3ccccc23)cc1)c1ccco1	none
O=C(Nn1c(-c2ccccc2)nc2ccccc2c1=O)c1cccs1	none (no result: CYP2C19 inh, CYP2C9 inh, MRP reversal, CYP2C19 activ, CYP2C9 act)
COc1ccc(N2CCN(CC(=O)Nc3nnc(-c4ccccc4)s3)CC2)cc1	none (no result: CYP2C19 inh, CYP2C9 inh, CYP2C19 activ, CYP2C9 act)
Cc1cc2cc(CNC(=O)c3ccc4c(c3)OCO4)ccc2[nH]1	none (no result: MRP-1 activ)
Cc1cc(C)n(C(=O)C(C)N2C(=O)c3ccccc3C2=O)n1 (stereo not given)	none
Cc1cc(C)n(-c2nc3sc4c(c3c3nnc(SC(C)C)n23)CC(C)(C)OC4)n1	none (no result: CYP2C19 inh, CYP2C9 inh, MRP-1 activ, CYP2C19 activ, CYP2C9 act)
COc1ccc(-c2nnc(SC(C)C(=O)Nc3cccc(Cl)c3)o2)cc1 (stereo not given)	CYP2C9 inh 61, MRP-1 activ 5.8
N#Cc1cccc(NC(=O)c2nc(-c3ccccc3)n(-c3ccccc3)n2)c1	none
CCc1cccc(C)c1NC(=O)CSc1nnc(CCCOc2ccc(Cl)cc2Cl)n1C	none (no result: CYP2C19 inh, CYP2C9 inh, MRP reversal, CYP2C19 activ, CYP2C9 act)
Cc1ccccc1OCCC(=O)Nc1ccc(Cl)cc1F	none (no result: CYP2C19 inh, CYP2C9 inh, MRP reversal, CYP2C19 activ, CYP2C9 act)
Clc1ccccc1CSc1nnc(-c2cccnc2)n1Cc1ccco1	CYP2C19 inh 71
CSc1ccccc1C(=O)Nc1ccc(C)c(C)c1	none
CCc1ccc(OCC(=O)Nc2ncc3c(n2)CC(C)(C)CC3=O)cc1	none
C=C(C)Cn1c(COc2ccccc2)nnc1SCC(=O)O	none
Cc1csc(NC(=O)CCS(=O)(=O)c2ccc(Br)cc2)n1	CYP2C9 inh 85
COc1ccc(N2CCN(Cc3cc4c(cc3O)CCC4)CC2)cc1	CYP2C9 inh 92 (no result: MRP reversal)
C=CCn1c(SCC(=O)Nc2cccc3ccccc23)nnc1-c1cnccn1	CYP2C19 inh 55
COCCCN1C(=O)c2ccc(C(=O)O)cc2C1=O	none
CCCCOC(=O)c1ccc(NC(=S)NC(=O)c2c(Br)c(C)nn2C)cc1	none (no result: CYP2C19 inh, CYP2C9 inh, MRP reversal, CYP2C19 activ, CYP2C9 act)
O=C(NCc1ccco1)c1cc2ccc(O)cc2oc1=O	CYP2C19 inh 97, CYP2C9 inh 93
CCC(=O)OCc1cc2cccc(C)c2[nH]c1=O	CYP2C19 inh 53
Cc1cccc(NC(=O)CSc2nnc([C@@H](N)Cc3ccccc3)o2)c1C	CYP2C19 inh 70
COc1ccc(C2C(C(=O)c3sc(C)nc3C)=C(O)C(=O)N2CCCn2ccnc2)cc1 (stereo not given)	none (no result: CYP2C19 inh, CYP2C9 inh, MRP-1 activ, CYP2C19 activ, CYP2C9 act)
CC1(C)CC(=O)C=C(Nc2ccccc2F)C1	none
CCOC(=O)NC(NCc1ccccc1Cl)(C(F)(F)F)C(F)(F)F	CYP2C19 inh 58.0 (no result: MRP reversal)
c1ccc(-n2ncc3c(NCc4cccnc4)ncnc32)cc1	CYP2C9 inh 69
C=CCn1c(SCC(=O)c2cccs2)nc2sc(CC)cc2c1=O	none
CCOc1ccc(OCC)c(S(=O)(=O)NCCCN2CCOCC2)c1	none (no result: CYP2C19 inh, CYP2C9 inh, MRP reversal, CYP2C19 activ, CYP2C9 act)
CCSc1ccccc1C(=O)N1CCN(c2ccccc2F)CC1	CYP2C19 inh 54, CYP2C9 inh 58
Cc1ccccc1C(=O)NC(=S)Nc1sc2c(c1C#N)CCCC2	CYP2C9 inh 74 (no result: MRP reversal)
COC(=O)c1ccccc1NC(=O)CN(CCc1ccccc1)S(C)(=O)=O	CYP2C19 inh 52.5
Cc1ccccc1OCCNC(=S)Nc1ccccc1	CYP2C19 inh 70 (no result: MRP reversal)
CCOc1ccc(Br)cc1S(=O)(=O)N1CCCC1	none (no result: CYP2C19 inh, CYP2C9 inh, CYP2C19 activ, CYP2C9 act)
COc1cc(CNCCSc2nnnn2C)cc(Br)c1OCc1ccccc1F	CYP2C19 inh 68 (no result: MRP reversal)
Cc1cc(C)nc(Sc2ncnc3c2oc2ccccc23)n1	CYP2C19 inh 58.2
CCN(CCNS(=O)(=O)c1ccc2[nH]c(=O)sc2c1)c1ccccc1	CYP2C19 inh 100 (no result: MRP reversal)
CC(C)Oc1ccc(C2C(C(=O)c3ccco3)=C(O)C(=O)N2CCCN(C)C)cc1 (stereo not given)	none (no result: CYP2C19 inh, CYP2C9 inh, MRP-1 activ, CYP2C19 activ, CYP2C9 act)
COc1cc(CNCCc2ccccc2)ccc1OCc1ccc(Cl)nc1	CYP2C19 inh 68 (no result: MRP reversal)
CCOC(=O)N1CCC(n2c(SCC(=O)NCCC3=CCCCC3)nc3ccccc3c2=O)CC1	CYP2C19 inh 58, CYP2C9 inh 68
CCOC(=O)c1sc(=S)n(-c2ccccc2Cl)c1SC	none (no result: MRP reversal)
O=C(N1CCCC1)C12CC3CC(CC(C3)C1)C2	none (no result: CYP2C19 inh, CYP2C9 inh, CYP2C19 activ, CYP2C9 act)
N#Cc1ccc(-c2ccccc2)nc1SCC(=O)c1cc2ccccc2oc1=O	CYP2C9 inh 76 (no result: MRP reversal)
CC(C)(C)c1cc(Cc2ccccc2)[nH]n1	CYP2C19 inh 82
Cc1c(C#N)c(SCC(N)=O)nc2c1CCCC2	none
Cc1nc2c(cnn2-c2ccccc2Cl)c(=O)n1-c1ccc(N2CCC(C)CC2)cc1	CYP2C19 inh 72
COC(=O)C1=C(N)Oc2cc(C)n(CCCn3ccnc3)c(=O)c2C1c1ccc(Cl)cc1 (stereo not given)	CYP2C19 inh 99, CYP2C9 inh 97
Cc1cccc(-c2nnc(SCC(=O)Nc3cccc(C(=O)N4CCOCC4)c3)n2C)c1	none (no result: CYP2C19 inh, CYP2C9 inh, MRP reversal, CYP2C19 activ, CYP2C9 act)
Oc1ccc(-c2nc3ncccn3c2Nc2ccc3c(c2)OCCO3)cc1	CYP2C9 inh 70
C/C(=N\N1CCN(c2ccccc2)CC1)c1ccco1	none (no result: CYP2C19 inh, CYP2C9 inh, MRP reversal, CYP2C19 activ, CYP2C9 act)
CCCc1[nH]nc2c1C(c1ccc(O)c(OC)c1)C(C#N)=C(N)O2 (stereo not given)	CYP2C19 inh 60
O=C(CSc1nnc(-c2ccco2)n1Cc1ccccc1)NCc1ccccc1	none (no result: CYP2C19 inh, CYP2C9 inh, CYP2C19 activ, CYP2C9 act)
Cn1c(=O)c2c(nc(Oc3ccc(-c4ccccc4)cc3)n2C)n(C)c1=O	none
CCCC1CCC(c2ccc(C(=O)NN)cc2)CC1 (stereo not given)	none (no result: CYP2C19 inh, CYP2C9 inh, MRP reversal, CYP2C19 activ, CYP2C9 act)
CC(Sc1nnc(-c2ccc(O)cc2)o1)C(=O)Nc1cccc2ccccc12 (stereo not given)	CYP2C19 inh 72
C[n+]1cnc(-c2ccccc2)cc1-c1ccccc1	none (no result: CYP2C19 inh, CYP2C9 inh, MRP reversal, CYP2C19 activ, CYP2C9 act)
COc1ccc2cc(C(=O)NC3CCCCC3)c(=O)oc2c1	CYP2C19 inh 96, CYP2C9 inh 70

Assay outcomes (PubChem)
